# Data taken from PMC4336329 (PLoS ONE, 2015).
# The whole screen tested about 310,000 compounds, of which about 14,000 (4.5%) showed an effect of 50% or more. The effect is printed as a negative number. This is one part of a sample in which strong results are shown more often than they occur.
# Target: human ether-à-go-go-related gene (hERG) potassium channel (human, UniProt Q12809)
# Test: primary screen, population patch clamp on CHO cells stably expressing hERG; higher = less effect of the substance
# 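Also: peak tail current of the secondary pulse compared with the same well before compound.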
# Sequence of human ether-à-go-go-related gene (hERG) potassium channel (Q12809 whole entry, looked up): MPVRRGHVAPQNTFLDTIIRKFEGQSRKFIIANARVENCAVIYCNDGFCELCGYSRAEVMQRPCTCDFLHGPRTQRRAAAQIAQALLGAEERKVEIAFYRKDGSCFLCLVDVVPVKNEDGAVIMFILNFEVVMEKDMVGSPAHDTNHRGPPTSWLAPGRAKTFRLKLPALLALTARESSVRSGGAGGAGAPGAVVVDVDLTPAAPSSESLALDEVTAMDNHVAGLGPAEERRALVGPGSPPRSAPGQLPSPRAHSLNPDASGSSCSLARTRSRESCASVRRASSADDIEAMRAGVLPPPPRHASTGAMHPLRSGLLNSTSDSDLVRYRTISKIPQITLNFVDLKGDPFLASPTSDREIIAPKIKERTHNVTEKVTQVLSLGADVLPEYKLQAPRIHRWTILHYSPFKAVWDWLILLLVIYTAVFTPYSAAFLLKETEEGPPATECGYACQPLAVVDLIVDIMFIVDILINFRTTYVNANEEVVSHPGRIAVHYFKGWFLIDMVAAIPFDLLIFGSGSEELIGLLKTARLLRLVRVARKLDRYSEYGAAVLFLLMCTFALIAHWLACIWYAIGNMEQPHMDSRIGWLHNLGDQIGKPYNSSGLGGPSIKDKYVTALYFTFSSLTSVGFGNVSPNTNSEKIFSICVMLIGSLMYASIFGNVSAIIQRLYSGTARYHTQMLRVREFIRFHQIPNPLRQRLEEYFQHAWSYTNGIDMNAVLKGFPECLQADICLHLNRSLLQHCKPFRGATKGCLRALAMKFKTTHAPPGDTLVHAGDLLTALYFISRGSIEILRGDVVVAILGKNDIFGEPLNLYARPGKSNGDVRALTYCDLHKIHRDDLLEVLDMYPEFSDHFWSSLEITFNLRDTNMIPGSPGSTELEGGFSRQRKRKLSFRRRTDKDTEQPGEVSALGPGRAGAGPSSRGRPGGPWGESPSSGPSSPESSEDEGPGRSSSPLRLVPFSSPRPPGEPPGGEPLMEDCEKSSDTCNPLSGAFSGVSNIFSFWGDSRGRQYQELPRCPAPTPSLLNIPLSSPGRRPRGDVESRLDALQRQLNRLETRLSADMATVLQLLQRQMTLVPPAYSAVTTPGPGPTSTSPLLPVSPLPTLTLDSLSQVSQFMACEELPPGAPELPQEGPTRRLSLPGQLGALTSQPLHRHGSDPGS
row,SMILES,"hERG current change (%, negative = inhibition) at 10uM [%]"
1,Cc1ccccc1NC(=O)Cn1c(CCC(=O)O)ccc1-c1cccs1,15.4
2,CC(=O)Nc1ccc(S(=O)(=O)N2CCC3(CC2)CC(=O)c2ccccc2O3)cc1,-36.6
3,CCOC(=O)C1=C(C)N(C)C(=S)NC1c1ccc(Cl)cc1 (stereo not shown),-21.5
4,COc1cccc2sc(N(CCN(C)C)C(=O)c3ccc(S(=O)(=O)N4CCCC4)cc3)nc12.Cl,-31.2
5,CCOc1ccc(S(=O)(=O)N(CC)CC)cc1NC(=O)CSCc1c(C)noc1C,-67.2
6,CCOC(=O)N1CCN(c2c(N3CCN(c4cc(C)ccc4C)CC3)c(=O)c2=O)CC1,-15.1
7,O=C(NC1CCCCCCC1)c1ccccc1O,-6.11
8,Cc1nc(N2CCOCC2)c2c(C)c(C(=O)Nc3ccc(C(F)(F)F)cc3)sc2n1,-34.9
9,COc1ccccc1N1CCN(C2CCCN(Cc3ccccc3OCCO)C2)CC1 (stereo not shown),-25.5
10,COCCNC(=O)c1cccc(OC2CCN(Cc3ccc(C(C)C)cc3)CC2)c1,-70.7
11,COc1ccc(CCNC(=O)CN(c2ccccc2)S(C)(=O)=O)cc1OC,-8.06
12,COc1cccc(NC(=S)N(C)C2CCN(C)CC2)c1,11
13,O=C(Nc1ccc(S(=O)(=O)Nc2ncccn2)cc1)C1COc2ccccc2O1 (stereo not shown),11.1
14,O=c1c2c3c(sc2n(CCN2CCCC2)c(=O)n1Cc1ccccc1)CCCCC3,-34.7
15,CCCCn1c(Cc2ccccc2)nnc1SCC(=O)N1CCOCC1,0.754
16,CCn1c(=O)n(CC)c2cc(NS(=O)(=O)c3ccccc3)ccc21,-68.7
17,Cc1ccc(C(=O)CNc2ccccc2)cc1,16.2
18,O=c1c2ccccc2ncn1C1CCCCC1,-19.4
19,O=C(NNC(=O)c1cccs1)c1ccc(Cl)c([N+](=O)[O-])c1,-6.26
20,COc1ccc(CNCCC(c2ccc(F)cc2)c2ccc(OC)cc2)cc1 (stereo not shown),-82.3
21,N#CCCn1cc(C(=O)Nc2ccccc2Cl)c(-c2ccc(F)cc2)n1,14
22,CCCCC(=O)Nc1ccc(NC(=O)c2ccco2)cn1,10.1
23,Cc1ccc(C(=O)N2CCN(c3ccc(NC(=O)Cc4ccccc4)cc3)CC2)cc1,-71.5
24,OCc1ccccc1OCCCOc1cccc2cccnc12,-3.4
25,CCc1ccc2ncc(C(=O)c3ccccc3)c(N3CCOCC3)c2c1,-45.7
26,Cc1cc(C)nc(/N=C(\N)Nc2ccc(OCc3ccccc3)cc2)n1,-78.2
27,CC(Nc1ccc(F)cc1)=[N+](C)CCNS(=O)(=O)c1ccc(Cl)cc1.[I-],-68.4
28,COc1ccc(C(=O)CC(=O)Nc2ccc([N+](=O)[O-])cc2)cc1,-1.39
